Assay outcomes from PubChem.
USP8 inh = inhibitors of human USP8 deubiquitinase; purified USP8, Ub-rhodamine cleavage fluorescence, 30 min; inhibition, % at 20 µM; 47,000 tested, 4.2% active
USP17 block = human USP17-like deubiquitinase inhibition | 47,000 tested, 6.5% active | purified USP17, Ub-rhodamine cleavage fluorescence, 3 h | A8MUK1 | inhibition, % at 50 µM
USP10 inh = human USP10 deubiquitinase inhibition | 47,000 tested, 1.1% active | inhibition, % at 20 µM | purified USP10, Ub-rhodamine fluorescence, 60 min | Q14694
USP28 block = blocks human USP28 ubiquitin-rhodamine cleavage; AID 1645857; Q96RU2; purified USP28, Ub-rhodamine cleavage fluorescence, 30 min; 47,000 tested, 3% active; inhibition, % at 25 µM
USP30 inh = blocks human USP30 ubiquitin-rhodamine cleavage; 47,000 tested, 5.3% active; purified USP30, Ub-rhodamine cleavage fluorescence; inhibition, % at 25 µM; AID 1645860
Target sequence (Q70CQ3 whole entry, looked up): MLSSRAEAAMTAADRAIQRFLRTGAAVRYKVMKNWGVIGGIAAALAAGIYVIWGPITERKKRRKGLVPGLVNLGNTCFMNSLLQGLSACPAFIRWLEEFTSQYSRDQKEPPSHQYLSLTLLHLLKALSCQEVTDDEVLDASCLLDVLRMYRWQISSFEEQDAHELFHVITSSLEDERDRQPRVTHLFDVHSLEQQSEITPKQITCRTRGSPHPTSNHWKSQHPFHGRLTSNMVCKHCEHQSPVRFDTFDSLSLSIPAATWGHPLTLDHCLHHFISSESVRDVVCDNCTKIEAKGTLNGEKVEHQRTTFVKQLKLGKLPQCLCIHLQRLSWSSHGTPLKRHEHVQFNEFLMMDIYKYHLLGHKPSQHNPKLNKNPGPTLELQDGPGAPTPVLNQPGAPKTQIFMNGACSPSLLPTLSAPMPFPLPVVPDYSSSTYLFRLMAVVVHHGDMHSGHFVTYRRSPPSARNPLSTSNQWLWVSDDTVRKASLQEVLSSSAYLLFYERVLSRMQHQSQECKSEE
Hits are given with their value; 0 = inactive; - = not tested or not shown. The list is not random: actives were taken first. Their share in the collection is about 13%. Rule as the data show it: active = inhibition above about 30%; inactive = the rest.

SMILES	USP8 inh	USP17 block	USP10 inh	USP28 block	USP30 inh
Cc1ccc(NC(=O)CCc2ccc(S(=O)(=O)N3CCOCC3)cc2)c(O)c1	46.9	0	0	0	0
COc1ccc(C(=O)N2CCC3(CC2)CO[C@H]([C@@]2(C)CC[C@@H](C(C)(C)O)O2)C3)cc1	0	0	0	0	0
CCn1c(=O)c2ccccc2n(Cc2nc(-c3ccccc3)no2)c1=O	0	0	0	0	0
COc1cccc(CN2CC=CCC(C3CCN(c4nc(C)cc(C)n4)CC3)C2=O)c1 (stereo not drawn)	0	0	0	0	0
COc1cc2c(cc1OC)-c1cc(OCCN(C)C)nc(=O)n1CC2	0	0	0	0	0
CCn1nccc1C(=O)N1CCc2c(nc(-c3ccc(F)cc3)[nH]c2=O)C1	0	0	0	0	0
COc1ccccc1NC(=O)CSC1=NC2(CCCCC2)Nc2ccccc21	84	54	0	0	0
O=C1CC(c2ccc(C(F)(F)F)cc2)c2c(nc(-c3ccccc3)[nH]c2=O)N1 (stereo not drawn)	65	0	0	0	0
O=C(C1CCC1)N1CCC(c2nc3c(nnn3Cc3c(Cl)cccc3Cl)c(=O)[nH]2)CC1	0	0	0	0	36
O=C(NCCn1c(-c2ccncc2)nc2cccnc21)c1ccc(Cl)cc1	0	0	0	0	0
Cc1ccc(S(=O)(=O)Nc2cccc(Cl)c2)cc1NC(=O)CCC(=O)c1ccc(Cl)cc1	0	0	34	0	0
COc1ccc(Cl)cc1NC(=O)CN1C(=O)CC(c2ccccc2)S(=O)(=O)c2ccccc21 (stereo not drawn)	0	0	0	0	0
Cc1c(OCC(=O)NCC(=O)N2CCC3(O)CCCCC3C2)ccc2c3c(c(=O)oc12)CCCC3 (stereo not drawn)	0	0	0	0	0
COc1ccccc1[C@]12C[C@H]1CN(C(=O)Nc1ccncc1)c1cccnc1C2=O	0	0	0	0	34
O=C(CCC(=O)c1ccc(F)cc1)Nc1cccc(S(=O)(=O)Nc2cccc(Cl)c2)c1	0	0	32	0	0
C=C(CCC=C(C)C)[C@H]1CC[C@]2(C)[C@@H]1CC[C@@H]1[C@@]3(C)CCC(=O)C(C)(C)[C@@H]3CC[C@]12C	0	40	0	0	31
O=C(c1cn(-c2cc(N3CCCCC3)ncn2)cn1)N1CCCCC1	0	0	0	0	0
O=C(Cn1cc(C(=O)C2CC2)c2ccccc21)NCc1ccc2c(c1)OCO2	69	83	0	51	0
Cc1ccc(Cn2c(=O)c3ccccc3n3c(CCC(=O)NCC4CCCO4)nnc23)cc1 (stereo not drawn)	0	-	0	0	39
CC(=O)Nc1ccc(-n2cnc(C(=O)N3CCCC(C)C3)c2)nc1 (stereo not drawn)	0	0	0	0	41
Cc1c(-c2ccccc2)oc2c(C(=O)OCC(=O)Nc3ccccc3F)cccc2c1=O	0	67	0	0	0
O=C(Cn1cncc(-c2nc(-c3ccccc3)cs2)c1=O)Nc1ccc(F)cc1F	41.4	0	0	0	0
Cc1cccc(OCc2cc(-c3ccccc3)no2)c1C	0	0	0	48.4	0
Cc1c(C(=O)O)nnn1-c1cccc2c1CCN(c1cnccn1)C2	0	0	0	0	0
CNc1nc2c(c(=O)n1-c1ccccc1)CN(S(=O)(=O)c1cccc(F)c1)CC2	0	0	0	0	0
SMILES	USP8 inh	USP17 block	USP10 inh	USP28 block	USP30 inh
CC1CCCN(Cc2nc(Cn3ccn4nc(-c5ccccc5)cc4c3=O)no2)C1 (stereo not drawn)	0	0	0	0	0
O=C(Cc1ccccc1C(=O)O)Nc1cccc2ccccc12	71.4	0	0	0	0
Cc1ccc(-c2c[n+](CC(=O)Nc3cccc4ccccc34)c3n2CCC3)cc1	0	0	0	0	34
COc1ccc(CN2CCC3(CC2)OCCc2cnc(C)nc23)c(OC)c1	0	0	0	0	32
COc1cccc(NC(=O)[C@H](C)NC(=O)c2cc3c(OC)c(OC)ccc3[nH]2)c1	81	47	0	0	0
COc1ccc(CCN2CC(=O)N3CCc4c([nH]c5ccccc45)C3(C)C2=O)cc1 (stereo not drawn)	0	0	0	0	0
COCCCNC(=O)c1ccc(Cn2c(=O)c3ccccc3n(CC(=O)N3CCN(c4ccccc4)CC3)c2=O)cc1	0	0	0	0	0
CSc1ccc(CNCc2c(C(=O)O)n(Cc3ccccc3)c3cc(C)ccc23)cc1	0	0	0	44	58
Cc1noc(C)c1S(=O)(=O)N1CCC(CC(=O)NC2CCCC2)CC1	0	0	0	0	0
COc1cc(Cl)c(C)cc1NC(=O)c1nc(-c2ccncc2)no1	0	40	0	0	34
COCCN1C[C@H]2CCN(C(=O)c3ccncc3)CC[C@H]2S1(=O)=O	0	0	0	0	0
COc1cc2c(=O)n(CCC(=O)NC3CCCC3)c(=O)n(CC(=O)Nc3ccc(C)c(F)c3)c2cc1OC	0	0	0	0	34
CCC(=O)N1CCCc2ccc(NC(=O)c3ccccc3OC)cc21	0	0	0	0	0
O=C(Cc1ccc(Cl)cc1)N1CCN(c2ncnc3c2nnn3Cc2ccccc2)CC1	0	0	0	0	35
COc1ccc(C(CNC(=O)c2ccccc2F)N2CCN(C)CC2)cc1 (stereo not drawn)	0	-	0	0	0
Cn1ncc2c(Nc3ccccc3)nc(NCCc3ccccc3)nc21	0	0	0	0	0
N#Cc1c2n(c(=O)n(Cc3ccccc3)c1=O)CCC2	0	0	0	0	0
Cn1c(=O)c2c(SCC(=O)N3CCCC3)nc(-c3cccc(Cl)c3)nc2n(C)c1=O	0	0	0	0	0
COC(=O)c1ccc(Cn2nnc3c(=O)[nH]c(C4CCCN(S(=O)(=O)c5ccc(C)cc5)C4)nc32)cc1 (stereo not drawn)	0	0	41	32	36
CCOc1ccc(-c2nnc(-c3cnc4onc(C5CCCC5)c4c3)o2)cc1	0	0	32	0	0
COc1cc(OC)cc(C(=O)OC(C(=O)c2c[nH]c3ccccc23)c2ccccc2)c1 (stereo not drawn)	0	0	0	0	0
Cc1ccc(CNC(=O)c2nc(-c3ccc4c(c3)OCC(=O)N4C)no2)cc1	0	0	0	0	41
Cc1csc2nc(COC(=O)c3cccc(NC(=O)C(C)(C)C)c3)cc(=O)n12	0	0	0	0	0
CCOc1ccccc1-c1nc(-c2cn(Cc3ccc(F)cc3)nn2)no1	0	64	0	0	58
CCc1ccccc1NC(=O)Cn1c(=O)n(CCC(=O)NCC2CCCO2)c(=O)c2cc(OC)c(OC)cc21 (stereo not drawn)	0	30	0	0	0
COc1ccc(CC(NC(C)=O)C(=O)NC2CCN(c3c(Cc4ccccc4)c(C)nc4ncnn34)CC2)c(OC)c1 (stereo not drawn)	0	0	0	0	0
Cn1nc(-c2ccccc2)c2cc(C(=O)N3CCOCC3)sc21	0	0	0	0	0
NC(=O)N1CCCCCC1C1CCN(c2ncnc3ccsc23)CC1 (stereo not drawn)	0	0	0	0	32.0
